# Assay results from PubChem BioAssay.
# Tests used:
# [1] = molecular target: Tumor necrosis factor receptor superfamily member 10B (Homo sapiens) (UniProt O14763); assay: caspase-8 TRAIL sensitization, hit retest, confirmation, cell-based, NB7+caspase-8, with/without TRAIL, luminescence panel (AID 651596); conditions: NB7 neuroblastoma + caspase-8, TRAIL sensitization, luminescence viability, with TRAIL, mean of runs, at 10 µM, stronger effect = higher value
# [2] = as above; conditions: NB7 neuroblastoma + caspase-8, without TRAIL, luminescence viability, without TRAIL, mean of runs, at 10 µM
# Tumor necrosis factor receptor superfamily member 10B (Homo sapiens), sequence (O14763 whole entry, looked up): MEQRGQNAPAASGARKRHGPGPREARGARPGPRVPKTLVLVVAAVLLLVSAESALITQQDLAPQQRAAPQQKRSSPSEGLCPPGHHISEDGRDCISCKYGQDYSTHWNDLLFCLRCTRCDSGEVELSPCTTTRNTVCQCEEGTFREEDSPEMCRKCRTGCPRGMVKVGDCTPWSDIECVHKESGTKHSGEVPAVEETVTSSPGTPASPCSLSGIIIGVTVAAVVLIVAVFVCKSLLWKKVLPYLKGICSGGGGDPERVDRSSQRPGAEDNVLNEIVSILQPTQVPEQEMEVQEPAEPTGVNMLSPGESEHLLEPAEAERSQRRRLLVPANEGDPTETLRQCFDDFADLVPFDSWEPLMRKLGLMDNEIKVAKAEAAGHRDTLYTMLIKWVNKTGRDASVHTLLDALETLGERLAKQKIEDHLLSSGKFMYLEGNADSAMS
Structure (SMILES),activity [1] [%],activity [2] [%]
Cc1cc(NC(=O)c2ccc(C(C)(C)C)cc2)no1,77.8,79.9
O=C(CSc1nnc(-c2ccccc2)o1)Nc1ccccc1F,55.1,43.5
O=C(CN1C(=O)c2ccccc2S1(=O)=O)c1ccccc1F,16.9,27.8
Cc1ccc(NC(=O)CSc2ccc(-c3ccc4c(c3)OCO4)nn2)cc1F,39,44.9
C#Cc1ccc([C@H]2C=C(C(=O)Nc3ccccc3)O[C@@H](OCc3ccc(CO)cc3)C2)cc1,92,93.4
COc1ccc2[nH]c(C(=O)Nc3cccc(C)n3)cc2c1,58.8,59.5
C/C(=N\Nc1nc2ccccc2[nH]1)c1cc2ccccc2o1,47.5,43.7
O=C(Nc1ccc2c(c1)OCCO2)c1ccc(Cl)cc1Cl,72.8,66.6
Nc1nc(Nc2ccc(Cl)cc2)nc2ccccc12,84.4,83.5
CC(C)C[C@H](NC(=O)c1nc[nH]c1C(=O)N[C@@H](CCCCNC(=O)OC(C)(C)C)C(=O)OC(C)(C)C)C(=O)OC(C)(C)C,84.7,68.1
COc1ccccc1OCCNC(=O)c1ccc2c(c1)OCCO2,41,45.9
O=C(Nc1ccc2c(c1)OCCO2)c1ccc2nccnc2c1,53.5,50.4
COc1ccc2cc3cc(C(=O)N4CCCCCC4)oc3nc2c1,45.1,41.9
C/C(=N\NC(=O)c1ccccc1O)c1ccc(Br)s1,57.8,69.5
O=C(NCCN1C(=O)S/C(=C\c2ccc(Cl)c([N+](=O)[O-])c2)C1=O)C1=COCCO1,63.1,72.9
O=C(CN(Cc1ccccc1)C(=O)CCl)c1cccc(Br)c1,99.3,93.5
CC(NC(=O)CCl)c1ccc(Cl)c(Cl)c1 (stereo not given),51,81.5
CSc1nnc(NC(=O)c2nc(S(=O)(=O)Cc3ccccc3F)ncc2Cl)s1,80.3,58.1
COc1ccc(CN(C(=O)CSc2nnc(-c3ccccc3C)o2)c2ccc(F)cc2)cc1,97.9,97.3
O=C(CCl)N(O)c1ccc(C=Cc2ccccc2)cc1,40,53.7
COC(=O)C12OCC34C(CC5C(C)=C(O)C(=O)CC5(C)C3C(O)C1O)OC(=O)C(OC(=O)C=C(C)C)C24 (stereo not given),91,96.2
Cc1cccc(Nc2nc(N)nc(CCl)n2)c1,97.7,96.8
Cc1ccc(Nc2nc(N)nc(CCl)n2)cc1,98.9,97.5

Structure (SMILES),activity [1] [%],activity [2] [%]
CC(C)c1ccc(/C=N/NC(=O)c2c(Cl)cnn2C)cc1,80.1,71.3
O=C(Nc1ccccc1)c1cc(C2CCCN(C(=O)C3CC3)C2)on1 (stereo not given),48.6,32.4
CCC(C)c1ccc(NC(=O)c2ccco2)cc1 (stereo not given),81.5,82.8
Cc1ccc(Nc2nc(NCc3ccco3)c3ccccc3n2)cc1,41.2,45.6
c1ccc2nc(-c3ccc(N4CCOCC4)cc3)ccc2c1,72.2,69
CCn1cc(C(=O)NCC(OC)OC)c(=O)c2cc(S(=O)(=O)N3CCC(C)CC3)ccc21,57.3,64.5
O=[N+]([O-])c1c(Nc2ccccc2O)cc(Cl)c2nonc12,63.9,98.3
O=C(CSC(=S)N1CCCCC1)c1ccccc1,50.8,35.2
Cc1ccc(C(=O)Nc2nc3ccccc3c(=O)s2)cc1,80.8,80
O=C(N/N=C/C(Cl)=C/c1ccccc1)c1ccccn1,61.2,42.8
CCCCCCN(C(=O)CCl)c1ccccc1,98.8,99.2
O=C(Nc1nc2c(s1)CCCC2)c1ccc(Br)o1,73.7,88.6
COc1cccc(C(=O)Nc2nc3ccccc3[nH]2)c1,91,85.3
N#Cc1cc2c(nc1SCC(=O)Nc1nccs1)CCCCC2,67.8,69.2
Nc1nn2cc(-c3ccccc3)nc2c2ccccc12,54.7,53.4
Cc1ccccc1Nc1nc(N)c2ccccc2n1,63.9,59.8
CCCCCCCN(C(=O)CCl)c1ccccc1C,99.6,98.1
Cc1cccc(N2CCN(S(=O)(=O)c3ccc4c(c3)NC(=O)C(C)S4)CC2)c1C (stereo not given),-0.6,-25.6
Cc1ccc(C(=O)N/C(=C\c2ccc(-c3ccccc3[N+](=O)[O-])o2)C(=O)NCCN(C)C)cc1,42,99.7
Cc1nn(-c2ccccc2)c(Cl)c1CN(C(=O)CCl)c1cccc2ccccc12,98.8,99.7
O=C(NC1=NC2CCCCC2N1)c1ccccc1 (stereo not given),62.8,52.1
O=C(/C=C/c1ccccc1)Nc1ccc2c(c1)C(=O)NC2=O,14.6,19.9
